In the library only some 6.5% were active in any assay of this set; here they are far more common.
Marburg entry inh: Marburg virus entry inhibition. Marburg virus pseudotyped entry inhibition, cell reporter. AID 540276. Potency, µM (series often up to 37.8 µM), for the others: top-dose activity change, negative = inhibition, actives largely listed as inhibitors. 300,000 compounds, 1.8% hits; calls by dose curve; tested in HEK293 cells; also: potency is read from the fitted curve at half-maximal effect
VACV mCherry inh: vaccinia inhibition (mCherry reporter). Vaccinia virus mCherry reporter infection, fluorescence. Potency, µM (top dose mostly 36.5 µM), for the others: top-dose activity change, negative = inhibition, most hits filed as inhibitors. 310,000 compounds, 0.63% hits; calls by dose curve; tested in A549 cells; also: potency is read from the fitted curve at half-maximal effect; nearly all actives have a fitted effect of over 35% in size
Lassa entry inh: inhibitors of Lassa virus binding or cell entry; Lassa virus pseudotype entry inhibition, cell reporter; Potency, µM (series often up to 37.9 µM), without a hit: at the top dose activity change, negative = inhibition, usual class: inhibitors; 300,000 compounds, 1.2% hits; calls by dose curve; tested in HEK293 cells; also: potency is read from the fitted curve at half-maximal effect; nearly all actives have a fitted effect of over 50% in size
Vaccinia Venus: inhibitors of vaccinia virus (Venus reporter); Potency, µM (top dose mostly 36.5 µM), inactives show at the top dose activity change, negative = inhibition, usual class: inhibitors; Vaccinia virus Venus reporter expression, fluorescence; 330,000 compounds, 0.46% hits; calls by dose curve; tested in A549 cells; also: potency is read from the fitted curve at half-maximal effect; nearly all actives have a fitted effect of over 30% in size
HCMV inh: blocks human cytomegalovirus replication | AID 1259415 | HFF cells, HCMV-luciferase reporter, 72 h; stronger effect = lower value | 410,000 compounds, 4.5% hits | activity change, negative = inhibition, % at 57.5 µM; in the data active = activity change below about -60%; inconclusive = no clear call, values can overlap the other calls; inactive = above about -39%
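Steps: HFFs plated, 16 h 37C; compounds added; HCMV-luciferase added to MOI 1 PFU/cell; 72 h 37C; OneGlo reagent, 5 min room temperature; luminescence read, normalized to controls.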
FMDV antiviral: blocks foot and mouth disease virus; FMDV antiviral cell-based qHTS; Potency, µM (series often up to 57.9 µM), inactives show top-dose activity change, negative = inhibition, hits mostly inhibitors; 410,000 compounds, 1.2% hits; calls by dose curve; tested in HEK293T cells; also: read-out not given here; potency is read from the fitted curve at half-maximal effect; nearly all actives have a fitted effect of over 45% in size
An asterisk follows results filed as active; i = inactive; ? = inconclusive; . = no result shown; + = active, no number; [ ] = remark or other dose. % is scaled to controls: 0 for no effect and ±100 for the full control effect.

SMILES | Marburg entry inh | VACV mCherry inh | Lassa entry inh | Vaccinia Venus | HCMV inh | FMDV antiviral
Cc1ccc(C)c(NC(=O)c2ccc(CN3CC(=O)N4CCCCC4C3=O)cc2)c1 (stereo not drawn) | . | -9.4% | 17.0%[46.1 µM] | -7.7% | ? | -13.9%
Nc1c(N(Cc2ccccc2)C(=O)COc2cccc(Cl)c2)c(=O)[nH]c(=O)n1Cc1ccccc1 | -23.2% | -16.7% | -20.2% | -5.8% | -78.4* | ?
CCOc1ccc(OCCC(=O)N(CCC2=CCCCC2)c2c(N)n(Cc3ccccc3)c(=O)[nH]c2=O)cc1 | 9.7% | i | ? | -10.1% | -30.4 | -14.8%
O=S(=O)(NCC(Nc1ccc(Cl)cc1)c1ccccc1)c1ccccc1 (stereo not drawn) | ? | ? | ? | ? | -35.2 | -4.1%
Cc1ccc(N/C(N)=N/c2nc(C)cc(C)n2)cc1 | -34.9% | -2.1% | 12.3% | -20.9% | -4.0 | 0.0%
O=C(C[n+]1cccc(Br)c1)c1ccccc1 | 24.4%[46.1 µM] | -3.2% | -16.1%[46.1 µM] | -5.3% | 61.2 | 2.0%
CCC1CN(CCNC(=O)c2cc(C)nn2CC)Cc2cc(OC)ccc2O1 (stereo not drawn) | . | -9.2% | . | -10.1% | . | 10.4%
c1cc(-c2nc3ccccc3o2)nc(-c2nc3ccccc3o2)c1 | -6.5% | . | . | . | . | .
Cc1ccc(C(=O)NC2CCCCC2)cc1-c1ccc(C(=O)NCC2CC2)cc1 | . | . | 1.41µM* | . | . | .
O=C(O)c1cccs1 | . | -10.9% | . | -3.6% | . | .
CCCCN(C)C(=O)c1sc(=O)n(Cc2c(C)cccc2C)c1C | . | i | . | -0.1% | -61.2* | -7.9%
Cc1ccc(C(=O)C(C(=O)/C=C/c2ccccc2)=C2SCCCS2)cc1 | ? | ? | 22.4µM* | ? | -97.1* | 11.2µM*
COc1ccc(NC(=O)CN(C2CCCCC2)S(C)(=O)=O)cc1Cl | -17.9% | . | -4.9% | . | -72.7* | -26.0%
COc1cc(=O)n2c(c1C(=O)N(C)Cc1cscn1)CCN(Cc1ccc3c(c1)OCCO3)CC2 | . | -16.7% | . | 0.0% | . | -12.3%
Fc1cc(F)c(-c2nc3ccccc3nc2-c2ccccc2)c(F)c1 | . | . | . | . | -11.9 | .
COc1ccccc1Cn1cc(C(=O)c2ccc(Cl)cc2)c(=O)c2ccccc21 | ? | -5.6% | ? | ? | -100.6* | 0.0%
COc1ccc(C(=O)N(Cc2ccccc2)Cc2ccc(OC)c(COc3ccc(NC(C)=O)cc3)c2)cc1 | . | -11.3% | . | ? | . | .
COc1ccc(NC(=O)c2cnc[nH]2)cc1 | ? | 4.3% | -4.8%[46.1 µM] | 4.3% | 76.8 | 24.0%
NC(=O)c1ccc(NC(=O)C2CCN(S(=O)(=O)Cc3ccccc3)CC2)cc1 | -1.6%[46.1 µM] | -0.5% | -6.3%[46.1 µM] | 0.3% | 7.7 | -22.6%
CC(C)C(=O)NC(c1ccc([N+](=O)[O-])cc1)c1c(O)ccc2ccccc12 (stereo not drawn) | 6.4% | . | -2.9% | . | -29.0 | ?
c1ccc(-c2ncc3c(ccc4ccccc43)n2)cc1 | ? | -24.8% | 3.55µM* | -10.0% | ? | -60.5%
C=CCC[C@H](Cc1ccc(F)cc1)C(=O)O[C@H](CNC(=O)[C@@H](CC=C)CC(=O)N(CCO)Cc1ccccc1)c1ccccc1 | . | 2.0% | . | -18.1% | 4.5 | 39.8µM*
Cc1cccc(NC(=O)COc2coc(CN3CCN(c4ccccc4)CC3)cc2=O)c1C | -23.4% | i | ? | -11.0% | -61.0* | ?
O=C1C2CCCN2C(c2ccccc2F)N1c1ccc(Cl)cc1 (stereo not drawn) | ? | . | -17.5% | . | -63.8* | 7.9%
O=C(Nc1ccc(N2CCCCC2)cc1)c1ccc([N+](=O)[O-])o1 | ? | ? | ? | -24.0% | -96.0* | -5.8%
SMILES | Marburg entry inh | VACV mCherry inh | Lassa entry inh | Vaccinia Venus | HCMV inh | FMDV antiviral
CCC(=O)Nc1cc(-c2cccc(C)c2)nn1-c1ccccc1 | . | -7.4% | -1.2%[46.1 µM] | -2.8% | 91.3 | 10.6%
O=c1oc(C2(O)CCCCC2)cc2ccc(-c3ccc4[nH]ccc4c3)cc12 | . | 0.631µM* | . | -24.7% | -93.3* | 10.9%
O=C(Nc1nccs1)NC1CCCCC1 | 13.2% | . | 1.5% | . | 35.7 | 32.7%
COc1ccc(NC(=O)/C(Cl)=C(/Cl)S(=O)(=O)Cc2ccc(C)cc2)cn1 | 4.47µM* | . | 14.1µM* | 14.1µM* | . | 22.4µM*
CCc1nc(Cl)c(C#N)c2c1CCCC2 | ? | i | 17.2%[46.1 µM] | -8.9% | -87.6* | -19.5%
c1ccc(CN2CCN(c3nc(-c4ccccn4)nc4ccccc34)CC2)cc1 | 10.0%[46.1 µM] | -5.5% | 12.8% | -8.3% | -98.7* | 14.7%
CCc1ccc(CNC(=O)C2Cc3cc(S(=O)(=O)N4CCCCCC4)ccc3N2C(C)=O)cc1 (stereo not drawn) | . | ? | 22.6%[46.1 µM] | ? | 3.7 | -11.2%
CC(=O)Nc1cccc(NS(=O)(=O)c2c(C)noc2C)c1 | 7.9% | 6.31µM* | 5.9% | ? | -30.0 | -8.7%
Cc1ccc(NS(=O)(=O)c2ccc3[nH]c4c(c3c2)CCCCCC4)cc1Cl | . | -15.6% | -13.8%[46.1 µM] | -18.7% | -83.2* | 0.0%
CC(C)(C)OC(=O)N1CCc2nc3ccccc3c(N)c2C1=O | . | . | . | . | -10.2 | .
C/C(=N/OCO/N=C(\C)c1ccccc1)c1ccccc1 | 3.55µM* | -7.3% | ? | 7.5% | -36.4 | -7.1%
CCc1c(C)sc2c1CCN(Cc1ccccc1F)C2c1ccccc1 (stereo not drawn) | . | -17.4% | ? | -15.0% | -105.1* | ?
CCC(OC(=O)c1ccc(S(C)(=O)=O)c([N+](=O)[O-])c1)C(=O)NC1C2CC3CC(C2)CC1C3 (stereo not drawn) | . | . | . | . | -94.6* | 39.8µM*
Cc1c(C)n(Cc2ccccc2)c2ccc(C(=O)NCc3ccccc3F)cc12 | . | -11.1% | -28.8%[46.1 µM] | -5.6% | + | 16.7%
OC(c1cccnc1)c1ccc2c(c1)CN(Cc1cccc3c1OCO3)CCO2 (stereo not drawn) | . | -1.2% | . | -9.8% | . | 0.1%
COc1ccc(-c2[nH]ncc2CN2CCC(C(=O)N3CCOCC3)CC2)c(F)c1 | 8.2% | -8.6% | 1.1% | -9.0% | -62.9* | -5.1%
CCN(CC)c1nc2c(S(=O)(=O)c3ccccc3)nnn2c2ccc(Cl)cc12 | ? | ? | . | ? | -76.3* | 10.9%
COc1cc(=O)n2c(c1C(=O)NCc1ccco1)CCN(Cc1cccc(C)n1)CC2 | . | -9.6% | . | 1.1% | . | -3.2%
CN1CCN(CC(C)(C)NS(=O)(=O)c2ccccc2)CC1 | 3.9% | -10.5% | 2.4% | -2.3% | -61.3* | -14.2%
CCc1nc2c(OCc3ccc(Cl)cc3)cccn2c1N(C)C(=O)c1ccco1 | . | ? | . | ? | -76.7* | 28.2µM*
CCCCn1c(SCC(=O)Nc2cc(NC(=O)c3ccco3)ccc2C)nc2ccccc2c1=O | ? | . | ? | . | -76.0* | -11.7%
CCc1cccc2c(C(=O)CN3C(=O)NC(C)(c4cccc5ccccc45)C3=O)c[nH]c12 (stereo not drawn) | ? | ? | ? | ? | 53.6 | ?
CCOC(=O)c1c2c3c(cccc3n(C)c1=O)C(=O)c1ccccc1-2 | ? | -11.8% | -18.6%[46.1 µM] | 11.5% | -3.0 | -12.1%
CC(C)c1cccc(-c2nc3c(NC4CCC(O)CC4)nccc3[nH]2)c1 (stereo not drawn) | . | . | . | . | -6.3 | .
O=C(NC1CC(=O)N(c2cccc(F)c2)C1)c1cc2ccccc2o1 (stereo not drawn) | . | -6.3% | 13.6%[46.1 µM] | -5.2% | 31.5 | -11.1%
CC(=O)c1sc(NCc2ccccc2)nc1C | 16.2%[46.1 µM] | i | ? | -5.2% | -4.7 | 26.4%

Source: PubChem
